Screening data as filed in PubChem BioAssay.
Mcl1-Noxa inh = Mcl-1/Noxa interaction inhibition; Q07820; 220,000 compounds, 1.5% hits; TR-FRET Mcl-1/Noxa peptide binding, 2 h; inhibition, % at 21.7 µM;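 active means compounds that cut the protein-peptide binding signal by more than 50% relative to plate controls in a single-dose test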;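 further: His-tagged Mcl-1 with rhodamine Noxa BH3 peptide and terbium anti-His antibody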
Target sequence (Q07820 whole entry, looked up): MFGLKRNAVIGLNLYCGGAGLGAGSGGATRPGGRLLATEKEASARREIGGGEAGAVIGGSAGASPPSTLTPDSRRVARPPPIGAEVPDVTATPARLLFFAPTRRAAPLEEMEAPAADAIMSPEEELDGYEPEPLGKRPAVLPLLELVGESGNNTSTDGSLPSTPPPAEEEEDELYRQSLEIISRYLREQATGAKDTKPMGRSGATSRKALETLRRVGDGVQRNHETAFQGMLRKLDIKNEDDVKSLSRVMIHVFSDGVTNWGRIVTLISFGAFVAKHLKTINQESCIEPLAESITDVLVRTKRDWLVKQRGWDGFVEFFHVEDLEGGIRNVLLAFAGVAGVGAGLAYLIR
eIF4E 4G PPI = blocks eIF4E binding to eIF4G; P63073+Q04637; TR-FRET eIF4E-eIF4GI(517-606) binding, 2 h; 220,000 compounds, 0.37% hits; inhibition, % at 21.7 µM;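 active means inhibition above about 30%, limit read from the data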
Mcl-1 Bim block = human Bim-Mcl-1 interaction inhibition. Q07820. Bead-based flow cytometry, Bim peptide-Mcl-1 binding. inhibition, % at 10 µM. 190,000 compounds, 0.1% hits; in the data active means inhibition above about 40%
14-3-3 Bad PPI = disrupts binding of bovine 14-3-3 zeta to phospho-Bad peptide; P63103; TR-FRET 14-3-3zeta/Dy647-pBad peptide displacement, 1 h; inhibition, % at 21.7 µM; 220,000 compounds, 0.71% hits; AID 781;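 active means inhibition above about 70%, limit read from the data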
MCL1-BIM inh = MCL1-BIM-BH3 interaction inhibition (human); GST-MCL1 / FITC-Bim-BH3 fluorescence polarization; Q07820; 320,000 compounds, 0.68% hits; inhibition, % at 10.9 µM; AID 2057;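 active means inhibition above the mean inhibition of all tested compounds plus 3 SD, set per campaign, cut at about 40% in these data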;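 further: higher means more loss of mP so more displacement of Bim peptide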
Mcl1-Bid inh = disrupts binding of human Mcl-1 to Bid peptide | AID 1021 | inhibition, % at 21.7 µM | TR-FRET Mcl-1/Bid-Dy647 peptide binding, 1536-well | Q07820 | 220,000 compounds, 0.97% hits;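 active means compounds that cut the binding signal by more than half at the single screening dose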;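 further: His-tagged Mcl-1 with europium anti-His antibody binding Bid BH3 peptide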
Of the large screens only hits and unclear results are named; the others gave an inactive call; [ ] = dose if it differs, or a comment. Sampled rows, rich in hits. Any-hit rate of the full collection: about 2.6%.

O=C1NC(c2ccc(Br)cc2)=N/C1=C/c1ccco1	none
CCC1(CC)NC(=O)N(CC(=O)Nc2sc3c(c2C(N)=O)CCC3)C1=O	Mcl1-Noxa inh 73
Cc1cc(=O)oc2cc(OCC(=O)c3ccc4c(c3)NC(=O)CO4)ccc12	14-3-3 Bad PPI 71
Cc1ccccc1C(=O)Nc1ccc(N2CCCC2)cc1	none
CSc1nnc2ccc(-c3cccs3)nn12	Mcl-1 Bim block 42.0
O=C(COC(=O)c1cc[n+]([O-])cc1)Nc1ccccc1Cl	Mcl1-Bid inh 87
Cn1c(=O)c2c(nc(Cc3ccc(N)cc3)n2C)n(C)c1=O	Mcl1-Bid inh 98 (no result: Mcl-1 Bim block)
Cc1ccc(S(=O)(=O)N(C)C)cc1NC(=O)C(C)OC(=O)/C=C/c1cccs1 (configuration not stated)	none (no result: Mcl-1 Bim block)
O=C(Nc1cccc(S(=O)(=O)N2CCCCCC2)c1)c1ccc2c(c1)OCO2	14-3-3 Bad PPI 78
COc1cc(CNCCNC(=O)c2nonc2N)ccc1OCc1ccc(Cl)cc1	none
CC(C)(C)c1nc2ccccc2c2nnc(SCC(=O)Nc3nc4ccccc4s3)n12	Mcl1-Bid inh 70.6
CN(Cc1c(O)ccc2c1oc(=O)c1ccccc12)C1CCCCC1	14-3-3 Bad PPI 87, Mcl1-Bid inh 65
Cc1cc(O)ccc1Nc1nc2ccccc2nc1Nc1ccc(O)cc1C	Mcl1-Noxa inh 67.5
C=CCn1c(O)c(C2=c3ccccc3=NC2=O)sc1=Nc1ccc(O)cc1	Mcl1-Noxa inh 52 (no result: Mcl-1 Bim block)
Cc1ccc(C)n1-c1cccc(N)c1	MCL1-BIM inh 45.3
COc1cc(N=c2ssnc2Cl)cc(OC)c1OC	eIF4E 4G PPI 66.9
CCCCC1=CC2=CC(=O)C(C)(O)C(=O)C2=CO1 (configuration not stated)	none (no result: Mcl1-Noxa inh, eIF4E 4G PPI, Mcl-1 Bim block, 14-3-3 Bad PPI, Mcl1-Bid inh)
Cc1ccc(-n2c3c(c(=O)[nH]c2=O)C(NS(=O)(=O)c2ccc(C)cc2)(C(F)(F)F)C(=O)N3)cc1 (configuration not stated)	none
Cc1ccc2nc(NC(=O)c3ccccn3)sc2c1	none
COc1ccccc1CNC(=O)COC(=O)c1cccc(-n2cnnn2)c1	none (no result: Mcl1-Noxa inh, eIF4E 4G PPI, Mcl-1 Bim block, 14-3-3 Bad PPI, Mcl1-Bid inh)
Cc1ccc(CNC(=O)CSc2ccsc2[N+](=O)[O-])cc1	none
O=[N+]([O-])c1cc2c(cc1/C=N/NS(=O)(=O)c1ccc(Br)cc1)OCO2	none
COC(=O)c1sc(-c2ccc(Cl)cc2)cc1N	none (no result: Mcl-1 Bim block)
Cc1ccc(OCCNC(=O)c2ccccc2F)cc1	none (no result: Mcl1-Noxa inh, eIF4E 4G PPI, Mcl-1 Bim block, 14-3-3 Bad PPI, Mcl1-Bid inh)
CCc1ccc(C(=O)NC2CCCCC2)s1	Mcl1-Bid inh 61.4
CCC1(CC)NC(=O)N(CC(=O)OC(C)C(=O)Nc2cc([N+](=O)[O-])ccc2OC)C1=O (configuration not stated)	none (no result: Mcl1-Noxa inh, eIF4E 4G PPI, Mcl-1 Bim block, 14-3-3 Bad PPI, Mcl1-Bid inh)
Cc1ccc(N2CCN(/N=C/c3sccc3C)CC2)cc1	none
COc1ccc(CN2C(=O)c3cccc4cccc2c34)cc1F	none (no result: Mcl1-Noxa inh, eIF4E 4G PPI, Mcl-1 Bim block, 14-3-3 Bad PPI, Mcl1-Bid inh)
COc1ccc(COC(=O)CCc2c[nH]c3ccccc23)cc1F	none (no result: Mcl1-Noxa inh, eIF4E 4G PPI, Mcl-1 Bim block, 14-3-3 Bad PPI, Mcl1-Bid inh)
COc1ccc(NC(=S)Nc2ccc3snnc3c2)cc1	none
CCn1nc(C(=O)OCC(=O)N(CCC#N)c2ccccc2)c2ccccc2c1=O	none (no result: Mcl1-Noxa inh, eIF4E 4G PPI, Mcl-1 Bim block, 14-3-3 Bad PPI, Mcl1-Bid inh)
O=C(NCCO)c1cc2cc(Cl)cc(Cl)c2oc1=O	none
CCCN(C(=S)Nc1ccccc1)C1CCS(=O)(=O)C1 (configuration not stated)	none
CCOC(=O)CSc1nnc(CSc2nc(C)cc(C)n2)n1Cc1ccco1	eIF4E 4G PPI 136[fluorescence artefact?]
COc1ccc(C(=O)NNC(=O)C(=O)NC2CCCCC2)cc1	none (no result: Mcl1-Noxa inh, eIF4E 4G PPI, Mcl-1 Bim block, 14-3-3 Bad PPI, Mcl1-Bid inh)
CCOc1ccc(C2C3=C(Nc4nc(N)[nH]c(=O)c42)c2ccccc2C3=O)cc1 (configuration not stated)	Mcl1-Noxa inh 76, Mcl1-Bid inh 52
O=C1ON=C(c2ccccc2)/C1=C/c1ccc(O)cc1	none (no result: Mcl1-Noxa inh, eIF4E 4G PPI, Mcl-1 Bim block, 14-3-3 Bad PPI, Mcl1-Bid inh)
CC(C)OC(=O)/C(C#N)=C/c1cn(Cc2ccccc2)c2ccccc12	none
O=C(O)[C@@H]1[C@@H]2C[C@@H]2CN1c1ncccc1[N+](=O)[O-]	MCL1-BIM inh 46.9
Cn1cccc1/C=C1\SC(=S)N(NC(=O)c2ccccc2O)C1=O	none (no result: Mcl-1 Bim block)
Cc1[nH]n2c(=O)c3c(nc2c1-c1ccc(F)cc1)CCCC3	Mcl1-Bid inh 80.9
